# In PubChem BioAssay:
# Activity calls are given as the source filed them.
# How the values were obtained:
# [1] = test system: Plasmodium falciparum Sir2 (PF13_0152, Sir2A); assay: pfSir2 binders on small-molecule microarrays, primary screen, biochemical, small-molecule microarray, 635 nm fluorescence (AID 1098); conditions: small-molecule microarray binding, fluorescence 635 nm; higher = more signal;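 further: score merges spot fluorescence intensity with its signal-to-noise ratio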
# [2] = small-molecule microarray binders of probe aDKK1, primary screen, biochemical, biotinylated probe, 635/667 nm fluorescence (AID 1099); conditions: higher = more signal;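 further: score merges 667nm spot fluorescence with signal to noise across triplicate slides; reference of the scale not given here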
# [3] = small-molecule microarray binders of probe aCHRDL2, primary screen, biochemical, biotinylated probe, 635/667 nm fluorescence (AID 1100); conditions: higher = more signal
# [4] = splicing luciferase reporter signal modulators, primary screen, spliceosome inhibition project, cell-based, HEK293, splice +/- reporter (AID 1101); conditions: luminescence, 24 h, higher = more signal, called active from +8 up or from −8 down;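 further: HEK293 cells carrying a splicing-competent luciferase reporter gene; test concentration not given here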
# [5] = target: Fibroblast growth factor 10 (Homo sapiens) (UniProt O15520); assay: FGF10 binders on small-molecule microarrays, primary screen, biochemical, small-molecule microarray, 635 nm fluorescence (AID 1102); conditions: FGF10 binding, fluorescence 635 nm, higher = more signal
# Fibroblast growth factor 10 (Homo sapiens), sequence (O15520 whole entry, looked up): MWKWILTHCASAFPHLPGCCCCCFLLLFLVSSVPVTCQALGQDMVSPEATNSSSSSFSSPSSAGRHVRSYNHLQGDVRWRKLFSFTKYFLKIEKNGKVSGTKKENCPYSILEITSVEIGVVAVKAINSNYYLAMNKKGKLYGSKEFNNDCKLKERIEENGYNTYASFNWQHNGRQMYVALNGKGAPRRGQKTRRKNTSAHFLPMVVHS
# [6] = test system: glycogen synthase kinase-3 (GSK3A per assay name; protocol says GSK3B); assay: GSK3 binders on small-molecule microarrays, primary screen, biochemical, small-molecule microarray, 635 nm fluorescence, GSK3A (AID 1103); conditions: small-molecule microarray binding, fluorescence 635 nm; higher = more signal; further: the record names both GSK3A and GSK3B
# [7] = target: Epidermal growth factor receptor (Homo sapiens) (UniProt P00533); assay: EGFR binders on small-molecule microarrays, primary screen, biochemical, small-molecule microarray, 635 nm fluorescence (AID 1104); conditions: EGFR binding, higher = more signal;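 further: score merges 667 nm emission intensity with spot signal to noise over triplicate slides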
# Epidermal growth factor receptor (Homo sapiens), sequence (P00533 whole entry, looked up): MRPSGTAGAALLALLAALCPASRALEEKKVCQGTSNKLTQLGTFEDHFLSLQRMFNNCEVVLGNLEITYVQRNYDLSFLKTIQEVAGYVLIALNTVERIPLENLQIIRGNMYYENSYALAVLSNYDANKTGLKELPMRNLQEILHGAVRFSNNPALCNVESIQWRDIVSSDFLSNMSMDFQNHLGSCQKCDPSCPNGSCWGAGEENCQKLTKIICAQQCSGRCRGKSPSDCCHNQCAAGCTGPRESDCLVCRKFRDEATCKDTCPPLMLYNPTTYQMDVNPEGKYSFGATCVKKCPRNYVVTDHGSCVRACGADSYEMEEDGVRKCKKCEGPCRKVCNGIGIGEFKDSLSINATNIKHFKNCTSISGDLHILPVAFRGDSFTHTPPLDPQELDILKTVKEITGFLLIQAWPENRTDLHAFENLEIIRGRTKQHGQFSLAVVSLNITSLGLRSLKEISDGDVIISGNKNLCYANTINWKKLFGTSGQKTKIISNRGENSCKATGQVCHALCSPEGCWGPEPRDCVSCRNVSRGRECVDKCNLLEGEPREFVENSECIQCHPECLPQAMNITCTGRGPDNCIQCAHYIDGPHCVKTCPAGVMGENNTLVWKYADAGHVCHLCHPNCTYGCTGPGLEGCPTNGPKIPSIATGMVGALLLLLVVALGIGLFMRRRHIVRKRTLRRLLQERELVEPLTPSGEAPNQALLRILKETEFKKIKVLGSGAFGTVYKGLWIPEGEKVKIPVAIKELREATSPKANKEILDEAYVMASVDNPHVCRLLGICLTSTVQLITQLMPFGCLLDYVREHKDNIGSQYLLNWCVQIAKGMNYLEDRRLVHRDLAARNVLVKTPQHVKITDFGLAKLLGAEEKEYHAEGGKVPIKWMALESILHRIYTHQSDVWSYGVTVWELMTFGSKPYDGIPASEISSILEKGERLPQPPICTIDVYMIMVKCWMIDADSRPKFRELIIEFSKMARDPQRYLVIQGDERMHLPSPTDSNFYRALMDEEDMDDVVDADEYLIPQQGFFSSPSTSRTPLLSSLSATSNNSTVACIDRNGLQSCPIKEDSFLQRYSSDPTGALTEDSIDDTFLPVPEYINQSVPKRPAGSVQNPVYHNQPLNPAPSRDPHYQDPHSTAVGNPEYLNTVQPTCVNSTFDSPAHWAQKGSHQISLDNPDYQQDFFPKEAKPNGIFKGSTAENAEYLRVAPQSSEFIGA
# [8] = target: Follistatin-related protein 3 (Homo sapiens) (UniProt O95633); assay: FSTL3 binders on small-molecule microarrays, primary screen, biochemical, small-molecule microarray, 635 nm fluorescence (AID 1105); conditions: FSTL3 binding, higher = more signal;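 further: score merges emission near 667 nm and signal to noise per printed spot across three slides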
# Follistatin-related protein 3 (Homo sapiens), sequence (O95633 whole entry, looked up): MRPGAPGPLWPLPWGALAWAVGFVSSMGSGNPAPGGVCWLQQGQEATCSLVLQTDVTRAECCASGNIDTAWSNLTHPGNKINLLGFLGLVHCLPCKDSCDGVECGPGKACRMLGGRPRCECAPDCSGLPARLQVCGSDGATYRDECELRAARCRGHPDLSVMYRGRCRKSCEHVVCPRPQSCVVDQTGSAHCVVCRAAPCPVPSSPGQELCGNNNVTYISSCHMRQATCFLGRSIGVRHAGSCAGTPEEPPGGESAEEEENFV
# [9] = target: Dickkopf-related protein 1 (Homo sapiens) (UniProt O94907); assay: DKK1 binders on small-molecule microarrays, primary screen, biochemical, small-molecule microarray, 635 nm fluorescence scan (AID 1106); conditions: DKK1 binding, higher = more signal;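 further: score merges emission near 667 nm with signal to noise over three replicate slides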
# Dickkopf-related protein 1 (Homo sapiens), sequence (O94907 whole entry, looked up): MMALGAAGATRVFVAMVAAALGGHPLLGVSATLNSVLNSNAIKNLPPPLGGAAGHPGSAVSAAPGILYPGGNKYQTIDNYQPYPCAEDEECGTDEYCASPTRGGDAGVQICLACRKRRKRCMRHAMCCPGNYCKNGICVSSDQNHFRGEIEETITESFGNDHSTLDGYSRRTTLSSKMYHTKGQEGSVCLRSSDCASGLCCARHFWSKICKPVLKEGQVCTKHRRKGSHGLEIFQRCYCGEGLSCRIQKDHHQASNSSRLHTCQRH
# [10] = test system: Inhibin beta A chain (activin A); assay: INHBA (activin A) binders on microarrays, primary screen, biochemical, small-molecule microarray, 635 nm fluorescence scan (AID 1107); conditions: small-molecule microarray binding, higher = more signal;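 further: mouse activin A protein probed at 4.33 µg/mL on printed slides; score merges bound-protein fluorescence near 667 nm with spot signal-to-noise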
Compound,composite z-score [1],composite z-score [2],composite z-score [3],z-score [4],composite z-score [5],composite z-score [6],composite z-score [7],composite z-score [8],composite z-score [9],composite z-score [10]
N#Cc1ccc(NN2C(C(O)c3cccc4ccccc34)C=CC3C(=O)N(c4ccccc4)C(=O)C32)cc1 (stereo not given),0.582,0.687,1.14,1.27 (inactive),0.899,0.676,0.316,0.898,-0.203,0.478
C[C@@H]1CCC2C(=O)N(Cc3ccccc3)C[C@@H](O)CN2[C@H]1c1ccc(Br)cc1 (stereo not given in full),0.892,-0.276,-0.441,-1.89 (inactive),0.91,0.104,-0.0897,0.078,0.228,0.203
CCCC[C@@H](O)C1=C(C)C[C@H]2C(=O)N(Cc3ccccc3)C(=O)[C@H]2[C@H]1CO,0.222,-0.407,-0.494,0.0445 (inactive),0.264,-0.0254,0.464,0.449,0.524,0.899
CCCNC(=O)OC[C@H]1O[C@H](CCON=C[C@@H](OC)[C@H](C)C=CCC(=O)OC)C=C[C@@H]1Oc1ccc(OC)cc1,0.638,-0.305,-0.528,-0.213 (inactive),0.463,-0.0589,0.15,0.109,0.482,0.717
CC(=O)OC[C@H]1O[C@H](CCON=C[C@@H](C)[C@H](OCc2ccccc2)C(C)C)C=C[C@@H]1OC(C)=O,0.343,-0.36,-0.743,0.244 (inactive),0.2,0.608,0.365,0.274,0.564,-0.0819
O=C1[C@H]2[C@H]3[C@H](O)[C@H](O)CC(=NOC[C@@H](O)COCc4ccco4)[C@H]3CC[C@H]2C(=O)N1Cc1ccc2c(c1)OCO2,0.285,0.534,-1.5,0.204 (inactive),0.11,1.28,0.986,0.83,1.39,0.0751
CC(=O)OC[C@H]1O[C@@H](ON=C[C@@H](C)[C@H](OCc2ccccc2)C(C)C)[C@H](OC(C)=O)[C@@H](OC(C)=O)[C@@H]1OC(C)=O,-0.0075,0.129,0.169,0.14 (inactive),-0.167,0.623,0.338,-0.39,-1.22,-1.82
C=C(COC)/C(=C/C[C@H](OC(=O)c1ccncc1)c1ccc(CO)o1)c1cc(C(=O)OC)ccc1OC,1.69,-0.0393,-0.0885,-0.647 (inactive),1.37,0.637,0.0603,1.15,0.82,1.34
